From PubChem BioAssay
Hits are enriched below; roughly 7.5% of the tested compounds scored in any of these assays.
RORg inh = qHTS for inhibitors of ROR gamma transcriptional activity | Nuclear receptor ROR-gamma (Mus musculus), P51450 | Drosophila S2 Gal4-RORgamma UAS-luciferase reporter, 20 h | Potency, µM (top dose mostly 53.6 µM), for the others: at the highest dose activity change, negative = inhibition, most hits filed as inhibitors | actives 5.4% (n = 310,000) | AID 2551, 2010; also: potency is read from the fitted curve at half-maximal effect; nearly all actives have a fitted effect of over 60% in size
Target sequence (P51450 whole entry, looked up, the tested form may be a part): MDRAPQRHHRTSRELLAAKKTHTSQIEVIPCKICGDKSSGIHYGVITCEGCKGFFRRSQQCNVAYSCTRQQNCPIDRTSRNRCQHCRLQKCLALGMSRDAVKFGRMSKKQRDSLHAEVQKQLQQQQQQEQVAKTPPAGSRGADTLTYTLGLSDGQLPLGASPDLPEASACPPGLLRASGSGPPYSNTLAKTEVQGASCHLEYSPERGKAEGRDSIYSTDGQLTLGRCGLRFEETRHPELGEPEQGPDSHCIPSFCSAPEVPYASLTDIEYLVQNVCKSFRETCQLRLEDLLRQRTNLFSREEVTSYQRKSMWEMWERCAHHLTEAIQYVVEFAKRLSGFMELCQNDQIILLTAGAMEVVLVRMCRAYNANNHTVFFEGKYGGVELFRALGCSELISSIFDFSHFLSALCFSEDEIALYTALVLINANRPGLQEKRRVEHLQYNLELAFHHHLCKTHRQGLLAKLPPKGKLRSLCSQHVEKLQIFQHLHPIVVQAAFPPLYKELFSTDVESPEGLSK
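Stably transfected Drosophila Schneider cells are the test system, with ROR gamma fused to Gal4 and luciferase under UAS control; luminescence is read after 20 hr of 700 uM copper sulfate induction at ambient temperature.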
B2AR arrestin = qHTS assay of beta-arrestin-biased ligands of beta2-adrenergic receptor; AID 492947, 2010; Beta-2 adrenergic receptor (Homo sapiens), P07550; actives 0.02% (n = 330,000); beta-arrestin recruitment to beta2AR, cell-based reporter; Potency, µM (titrated, usually from 46.1 µM), without a hit: at the top dose activation, most hits filed as activators;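 also: potency is read from the fitted curve at half-maximal effect; 0% = DMSO controls and full agonism = EC100 isoproterenol or metaproterenol; nearly all actives have a fitted effect of over 65% in size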
TSHR antagonist = Antagonists of the Thyroid Stimulating Hormone Receptor: HTS campaign | TSHR-expressing cells, TSH-stimulated cAMP HTRF, 2 h; active compounds read low | activity change, negative = inhibition, % at 11.5 µM | actives 0.2% (n = 330,000);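 active = activity change below a set negative limit, meaning inhibition stronger than a set level, cut at about -70% in these data; inconclusive = activity change between two set negative limits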
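Inhibition of cAMP made by TSHR-expressing cells under TSH stimulation (4nM final, EC80; 2 h, 37 deg C) is quantified with a one-step lysis HTRF kit, anti-cAMP cryptate versus cAMP-d2.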
ELG1 repair inh = qHTS screen for small molecules that inhibit ELG1-dependent DNA repair in human embryonic kidney (HEK293T) cells expressing luciferase-tagged ELG1; HEK293T ELG1-luciferase reporter, luminescence, 16 h; DNA damage induced by 5-fluorouridine; Potency, µM (highest dose often 46.1 µM), for inactives: top-dose activity change, negative = inhibition, most hits filed as inhibitors; actives 2.3% (n = 330,000); AID 504467, 2011; also: potency is read from the fitted curve at half-maximal effect; nearly all actives have a fitted effect of over 55% in size
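Overnight (16 hr) co-exposure of 2,000 cells/well to 5-fluorouridine and compound at 37 °C preceded detection. Luciferase was quantified via ONE-Glo luminescence; loss of signal denotes inhibition.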
VP16 counter = VP16 counterscreen qHTS for inhibitors of ROR gamma transcriptional activity. Drosophila S2 Gal4-VP16 UAS-luciferase, luminescence, 20 h. Potency, µM (top dose mostly 53.6 µM), inactives show top-dose activity, negative = inhibition, most hits filed as inhibitors. actives 3.5% (n = 310,000);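 also: Gal4-VP16 expression switched on by copper sulfate through the metallothionein promoter; potency is read from the fitted curve at half-maximal effect; nearly all actives have a fitted effect of over 50% in size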
ELG1 FLuc counter = qHTS screen for small molecules that inhibit ELG1-dependent DNA repair: Hit Confirmation in Cell-Based Luciferin Assay; shares compounds with ELG1 repair inh; actives 3% (n = 350); Potency, µM (titrated, usually from 46.1 µM), for the others: at the top dose activity change, negative = inhibition, hits mostly inhibitors; AID 624247, 2012; cell-free firefly luciferase luminescence counter-screen, ViewLux; also: potency is read from the fitted curve at half-maximal effect
ELG1-Luc inh = HTS assay for small molecules that inhibit ELG1-dependent DNA repair in human embryonic kidney (HEK293T) cells expressing luciferase-tagged ELG1: Hit Confirmation. shares compounds with ELG1 repair inh. actives 68% (n = 670). Potency, µM (titrated, usually from 46.1 µM), inactives show at the highest dose activity change, negative = inhibition, actives largely listed as inhibitors. HEK293T ELG1-luciferase levels, luminescence; cells co-treated with 5-fluorouridine; also: potency is read from the fitted curve at half-maximal effect; nearly all actives have a fitted effect of over 55% in size
ELG1-Luc MMS = confirmation of human ELG1 repair inhibitors, MMS stimulated; shares compounds with ELG1 repair inh; HEK293T luciferase-tagged ELG1 level, MMS stimulated; Potency, µM (doses to about 46.1 µM), without a hit: at the top dose activity change, negative = inhibition, actives largely listed as inhibitors; actives 53% (n = 670); AID 624249; also: potency is read from the fitted curve at half-maximal effect; nearly all actives have a fitted effect of over 60% in size
ELG1 5FU viab = qHTS screen for small molecules that inhibit ELG1-dependent DNA repair: Hit Confirmation with 5FU Viability. cell viability with 5-FU, ELG1-dependent repair. Potency, µM (highest dose often 46.1 µM), for inactives: top-dose activity change, negative = viability loss, actives largely listed as cytotoxic. 670 tested, under 10 active. shares compounds with ELG1 repair inh;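 also: ELG1-luc HEK293T cells cotreated with 5-fluorouridine at 10 µM final; potency is read from the fitted curve at half-maximal effect; viability measured 16 h after compound addition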
ELG1 MMS cell = qHTS screen for small molecules that inhibit ELG1-dependent DNA repair: Hit Confirmation with MMS Viability. shares compounds with ELG1 repair inh. Cell viability with MMS, ELG1-dependent DNA repair. Potency, µM (highest dose often 46.1 µM), inactives show top-dose activity change, negative = viability loss, usual class: cytotoxic. actives 33% (n = 670);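 also: ELG1-luc HEK293T cells co-treated with 10 µM MMS; potency is read from the fitted curve at half-maximal effect; viability read 16 h after compound addition; nearly all actives have a fitted effect of over 60% in size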
ELG1 unstim viab = qHTS screen for small molecules that inhibit ELG1-dependent DNA repair: Hit Confirmation with Unstimulated Viability Assay; shares compounds with ELG1 repair inh; cell viability counter-screen, unstimulated, luminescence; Potency, µM (series often up to 45.9 µM), inactives show at the highest dose activity change, negative = loss of viability, actives largely listed as cytotoxic; actives 8% (n = 900); AID 624252, 2012;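 also: potency is read from the fitted curve at half-maximal effect; compound exposure lasted 16 hours before reading; nearly all actives have a fitted effect of over 55% in size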
FLuc biochem = qHTS screen for small molecules that inhibit ELG1-dependent DNA repair: Hit Confirmation in Biochemical Luciferin Assay; AID 624253, 2012; shares compounds with ELG1 repair inh; Potency, µM (titrated, usually from 57.5 µM), without a hit: at the highest dose activity, negative = inhibition, usual class: inhibitors; actives 10% (n = 350); purified firefly luciferase, luminescence counter-screen; also: potency is read from the fitted curve at half-maximal effect
* = called active by the depositor; ? = inconclusive; / = not tested or not shown. Unless noted, calls follow the shape of the dose curve; as a rule, active = well fitted curve in the direction sought with a large enough effect; inconclusive = small, poorly fitted or top-dose-only effect, or another doubt; inactive = no such curve, though single readings can be large; an effect the other way counts as inactive or inconclusive. Unless noted, % is scaled to controls: 0 for no effect and ±100 for the full control effect.

SMILES	RORg inh	B2AR arrestin	TSHR antagonist	ELG1 repair inh	VP16 counter	ELG1 FLuc counter	ELG1-Luc inh	ELG1-Luc MMS	ELG1 5FU viab	ELG1 MMS cell	ELG1 unstim viab	FLuc biochem
CC(C)[C@@H](CC(=O)N[C@@H]1CCNC[C@H]1C(=O)N[C@H](CC(=O)N[C@@H](CCC(=O)O)CC(=O)O)Cc1c[nH]c2ccccc12)NC(=O)C[C@H](Cc1ccccc1)NC(=O)[C@@H]1CCCC[C@H]1N	12.9%	/	/	/	-2.9%	/	/	/	/	/	/	/
O=C1CCN(Cc2ccccc2)C=C1c1cccc(O)c1	/	-1.0%	-1.1	-15.5%	/	/	/	/	/	/	/	/
COc1cccc(-c2nc(CS(=O)(=O)CC(=O)NCCc3ccccc3)c(C)o2)c1	2.6%	-0.5%	15.2	4.61µM*	-15.6%	/	?	-4.3%	?	-0.7%	-8.7%	/
COc1ccccc1CN(Cc1nc2ccccc2c(=O)[nH]1)S(=O)(=O)c1ccc2ccccc2c1	?	-0.5%	-23.7	3.66µM*	-0.5%	/	7.91µM*	6.28µM*	?	15.8µM*	17.7µM*	/
CNC(=S)N1N=C(c2ccc(Br)cc2)CC1c1ccc(N(C)C)cc1 (stereo not given)	?	5.4%	-4.9	-12.8%	0.4%	/	/	/	/	/	/	/
COc1cc2c(cc1O)-c1ccccc1CN(C)C2	-6.6%	/	/	/	-3.5%	/	/	/	/	/	/	/
O=C(CCn1nc(-c2ccc(Cl)cc2)ccc1=O)N1CCN(c2ccc(F)cc2)CC1	-1.2%	-0.1%	-1.9	-14.0%	-10.3%	/	/	/	/	/	/	/
CC(C)(C)OC(=O)NCCCCCNC(=O)c1ncn(Cc2ccccc2)c1C(=O)NCCCCCNC(=O)OC(C)(C)C	/	0.0%	-3.9	4.11µM*	/	/	7.05µM*	-11.7%	?	?	-7.5%	/
